Like-named read-outs stand apart in the source and are kept apart here. Out of some 13,000 compounds screened, about 3,200 (25%) showed an effect of 50% or more. The list shows a part of the results.
Tested on: P. falciparum stage V gametocytes
Set-up: BacTiter-Glo ATP luminescence viability of purified stage V gametocytes in 384-well plates, per cent inhibition versus DMSO
Details: 48 h, 5 µM, inhibitor

Row | SMILES | % Inhibition [%] | % Inhibition (% Inhibition) [%]
1 | Cc1cccc(C(=O)N2CCN(Cc3cccc(NC(=O)c4ccco4)c3)CC2)c1 [TCMDC-136323] | 80.03 | –
2 | O=C(Nc1ccc(Cl)cc1)Nc1ccc2nonc2c1 [TCMDC-124586] | -84.09 | –
3 | CN1CCC(NCc2ccc(-c3cccc(S(=O)(=O)NCc4ccccc4)c3)cc2)CC1 [TCMDC-132238] | 104.8 | –
4 | CCc1cn2c3c(cc(C(=O)N[C@@H](Cc4ccccc4)[C@H](O)CNCC(C)C)cc13)N(C)S(=O)(=O)CC2 [TCMDC-135804] | 36.82 | –
5 | Cc1cc(N)c2cc(NC(=O)CCC(=O)Nc3ccc4nc(C)cc(N)c4c3)ccc2n1 [TCMDC-139503] | 21.97 | –
6 | Cc1cc(N2CCCC2)nc(Nc2ccc(NC(=O)C(C)Oc3ccccc3)cc2)n1 (stereo not drawn) [TCMDC-124968] | 18.82 | –
7 | NS(=O)(=O)c1cccc(N=Cc2c(O)[nH]c3ccc(S(=O)(=O)Cc4c(Cl)cccc4Cl)cc23)c1 [TCMDC-135947] | 101.9 | –
8 | COc1ccc(S(=O)(=O)N2CCCc3ccc(Br)cc32)cc1N1CCN(C(=O)C(Cl)(Cl)Cl)CC1 [TCMDC-139339] | 22.46 | –
9 | Cc1cc(N2CCCN(C)CC2)nc(Nc2ccc(Cl)cc2)n1 [TCMDC-137009] | 14.59 | –
10 | COc1ccc(CNC(=O)c2cnc3c(O)cccc3c2Nc2cccc(NC(=O)c3ccc(F)cc3)c2)cc1.O=C(O)C(F)(F)F [TCMDC-139605] | 78.77 | –
11 | CCN(CC)CCCNc1ncc2c(-c3ccc(NC(=O)Nc4cc(C(F)(F)F)ccc4F)c(F)c3)nn(C)c2n1 [TCMDC-141609] | 106.5 | –
12 | O=C(Nc1ccc(Cl)c(Cl)c1)C1CCC(=O)N1[C@@H](Cc1ccccc1)C(=O)NCCc1ccc(Cl)cc1 (stereo partly drawn) [TCMDC-141411] | 6.201 | –
13 | CN(C)CCn1c(N)c(-c2nc3ccccc3s2)c2nc(C#N)c(C#N)nc21 [TCMDC-124439] | -7.276 | –
14 | O=C(N[C@@H](Cc1ccccc1)[C@H](O)CNC1CCOCC1)c1cc(C2CCCC2)cc(N2CCCCS2(=O)=O)c1 [TCMDC-134938] | 31.68 | –
15 | CC(=O)c1c(CC(=O)O)c2ccccc2n1O [TCMDC-131414] | 58.24 | –
16 | Cc1noc(-c2ccccc2)c1NC(=O)NC1CCN(CCCCCNC(=O)/C=C/c2ccc(Cl)c(Cl)c2)CC1 [TCMDC-135890] | -22.75 | –
17 | Cc1nc(C)n(CC(=O)Nc2cccc(-c3cccc(-c4nc5ccc(C(F)(F)F)cc5[nH]4)c3)c2)n1 [TCMDC-137134] | -7.323 | –
18 | O=C(/C=C/c1ccc(Cl)cc1)NCCCCCN1CCCN(C(=O)Nc2ccc(Cl)c(C(F)(F)F)c2)CC1 [TCMDC-136100] | -19.2 | –

Row | SMILES | % Inhibition [%] | % Inhibition (% Inhibition) [%]
19 | Cc1ccc(OC2CCN(CCCCC3(C)C(=O)Nc4ccccc43)CC2)cc1 (centres unmarked) [TCMDC-140795] | -17.97 | –
20 | O=C(/C=C/c1ccccc1Cl)Nc1ccc(Br)c(OCCN2CCN(CCN3CCOCC3)CC2)c1 [TCMDC-140958] | -23.86 | –
21 | COc1cccc(-c2nc(Nc3ccncc3)c3ncn(C)c3n2)c1 [TCMDC-141275] | 49.52 | –
22 | CCC[C@@H]([C@@H](CC1CCCCC1)C(=O)N[C@H](C(=O)Nc1nccs1)C(C)(C)SCCNC(=O)OCc1ccccn1)N(O)C=O [TCMDC-137794] | 19.2 | –
23 | COc1cccc(CN2CCCN(Cc3cccc(NC(=O)c4cc5ccccc5s4)c3)CC2)c1 [TCMDC-141874] | -57.17 | –
24 | c1ccc2c(NCCCCCCNc3ccnc4ccccc34)ccnc2c1 [TCMDC-137913] | 91.15 | –
25 | C(=N\Nc1nccc2sc(-c3cccnc3)cc12)/c1ccncc1 [TCMDC-135305] | -45.13 | –
26 | CC1(C)NC(N)=NC(=N)N1OCCSCCON1C(=N)N=C(N)NC1(C)C [TCMDC-131648] | 6.143 | –
27 | CC1(C)N=C(N)N=C(N)N1OCCCc1cccc(C(F)(F)F)c1 [TCMDC-131651] | -2.569 | –
28 | COc1ccc(C(=O)Nc2nonc2-c2ccc(OC)c(OC)c2)cc1Cl [TCMDC-125400] | 30.18 | –
29 | CN(C)CCCOc1ccc(CN2CC[C@H](NC(=O)c3ccc(Cl)c(Cl)c3)C2)cc1Cl [TCMDC-140272] | 19.07 | –
30 | COc1cc2c(Nc3cccc(NC(=O)c4ccccc4)c3)ncnc2cc1OCCCN1CCOCC1 [TCMDC-135174] | 18.79 | –
31 | CCCCCc1cnc2nc(N)nc(N)c2c1C [TCMDC-137717] | 7.113 | –
32 | Cc1[nH]c(C)c(-c2ccc(-c3ccccc3Cl)nc2)c(=O)c1Cl [TCMDC-136303] | 74.15 | –
33 | Cc1nc(-c2ccc(-c3ccc(C(=O)Nc4ccc5c(c4)C4(CCNCC4)CO5)cc3)c(C)c2)no1 [TCMDC-138993] | 45.43 | –
34 | c1ccn2c(Sc3ncnc4sccc34)ncc2c1 [TCMDC-124602] | 29.96 | –
35 | Oc1cccc(-c2nc3cc(C4=NC5CCCCC5N4)ccc3[nH]2)c1 (centres unmarked) [TCMDC-137219] | – | -17.08
